BoNT-A LC inh2 = BoNT/A light chain protease inhibitors, primary screen, biochemical, flow cytometry, MLPCN library; inhibition, % at 10 µM; Botulinum neurotoxin type A light chain protease (Clostridium botulinum A str. ATCC 3502); AID 588499, 2011; 360,000 compounds, 0.17% hits; multiplex microsphere protease substrate cleavage; note: plate controls were buffer without enzyme for full effect and enzyme alone for no effect
Autofluor counter = flagged as autofluorescent in microsphere protease counterscreen; compound autofluorescence counterscreen, microsphere flow cytometry; stronger effect = higher value; fluorescence intensity (concentration not given with the values); 360,000 compounds, 3.1% hits; in the data active = fluorescence intensity above about 16000; inconclusive = no clear call, values can overlap the other calls
BoNT-F LC inh = BoNT/F light chain protease inhibitors, primary screen, biochemical, flow cytometry, MLPCN library | Multiplex microsphere protease cleavage assay | inhibition, % at 10 µM | 360,000 compounds, 0.22% hits | AID 588497, 2011; in the data active = inhibition above about 35%, passing the limit was not always enough; inconclusive = no clear call, values can overlap the other calls; note: plate controls were buffer without enzyme for full effect and enzyme alone for no effect
Anthrax LF inh2 = Bacillus anthracis LF protease inhibitors, primary screen, biochemical, multiplex microsphere, MLPCN library; AID 588501, 2011; 360,000 compounds, 0.12% hits; inhibition, % at 10 µM; multiplex microsphere protease cleavage assay; Lethal factor (Bacillus anthracis), P15917; note: plate controls were buffer without enzyme for full effect and enzyme alone for no effect
Target sequence (P15917 whole entry, looked up): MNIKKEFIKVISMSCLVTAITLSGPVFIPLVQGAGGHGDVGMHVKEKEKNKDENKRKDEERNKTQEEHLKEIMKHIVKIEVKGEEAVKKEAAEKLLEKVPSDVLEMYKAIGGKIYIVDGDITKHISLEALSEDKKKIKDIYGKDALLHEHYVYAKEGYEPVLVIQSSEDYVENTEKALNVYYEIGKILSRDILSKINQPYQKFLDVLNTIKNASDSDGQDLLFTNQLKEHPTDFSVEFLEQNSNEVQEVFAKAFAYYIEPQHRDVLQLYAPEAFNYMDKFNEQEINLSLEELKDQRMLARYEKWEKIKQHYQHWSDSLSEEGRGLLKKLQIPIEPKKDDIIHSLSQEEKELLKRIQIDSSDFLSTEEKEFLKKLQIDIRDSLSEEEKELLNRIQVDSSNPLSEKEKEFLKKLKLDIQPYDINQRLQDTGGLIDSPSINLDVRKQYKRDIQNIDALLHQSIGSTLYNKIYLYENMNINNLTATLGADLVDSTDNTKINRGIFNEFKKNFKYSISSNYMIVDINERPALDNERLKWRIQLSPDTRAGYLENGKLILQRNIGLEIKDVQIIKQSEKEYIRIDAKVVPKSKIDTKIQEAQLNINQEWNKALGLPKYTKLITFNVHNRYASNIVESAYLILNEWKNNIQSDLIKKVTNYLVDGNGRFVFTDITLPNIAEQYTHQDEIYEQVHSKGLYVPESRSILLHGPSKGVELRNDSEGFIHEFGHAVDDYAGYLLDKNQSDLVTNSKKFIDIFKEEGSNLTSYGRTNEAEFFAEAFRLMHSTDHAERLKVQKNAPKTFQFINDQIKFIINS
PriA SSB inh = inhibitors of Klebsiella pneumoniae PriA binding to SSB C-terminal tail, primary screen, biochemical, AlphaScreen | PriA–SSB C-terminal tail interaction (Klebsiella pneumoniae) | AlphaScreen SSBct-PriA binding, biotinylated peptide | 430,000 compounds, 0.6% hits | inhibition, % at 33 µM; in the data active = inhibition mostly above about 37%, no sharp cut-off; inactive = mostly below about 20%;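 note: plate controls were negative control peptide for no effect and reference peptide for full effect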
Active calls of the source: *. Only some compounds are listed: those with a hit (about 3.1% of all), similar ones and a draw of the others. Cut-off read from the data, not from the text of the source, unless noted: active = inhibition above about 30%; inconclusive = no clear call, values can overlap the other calls; inactive = below that.

`O=C(NCCc1ccccc1)c1noc2c1CCc1ccccc1-2` gave BoNT-A LC inh2 14, Autofluor counter 17456*, BoNT-F LC inh 20, Anthrax LF inh2 0 and PriA SSB inh -20.
`CC(=NNC(=O)c1ccccc1Cl)c1ccccn1` gave PriA SSB inh 9.
For c1cncc(-c2n[nH]c(-c3cnccn3)n2)c1 the results were PriA SSB inh -6.
O=C1CC(C(=O)Nc2ccccc2)C2(CCCC2)O1 (configuration not stated) was read as BoNT-A LC inh2 1, Autofluor counter 6305, BoNT-F LC inh 5, Anthrax LF inh2 -13 and PriA SSB inh -8.
For COc1ccc(-c2csc(/C(C#N)=C3\C=CC=CN3C)n2)cc1 the results were PriA SSB inh 142*.
Screening CCCN1CCCc2cc(CCNS(=O)(=O)c3cc(F)ccc3F)ccc21 returned PriA SSB inh 68*.
`CCOc1ccccc1NC(=O)CSc1nnc(-c2ccco2)n1Cc1ccco1` gave BoNT-A LC inh2 2, Autofluor counter 21394*, BoNT-F LC inh 2, Anthrax LF inh2 -12 and PriA SSB inh -3.
For CCC(=O)Nc1ccc2nc(SCC(=O)N3CCCC3)sc2c1 the results were BoNT-A LC inh2 4, Autofluor counter 20940*, BoNT-F LC inh 2, Anthrax LF inh2 -18 and PriA SSB inh -20.
For Cc1noc(C(=O)NCc2ccccc2)c1Cl the results were BoNT-A LC inh2 1, Autofluor counter 4358, BoNT-F LC inh 12, Anthrax LF inh2 12 and PriA SSB inh 104*.
CCN1C(=O)c2cccc3c(NC(C)=O)ccc1c23 was read as PriA SSB inh 0.
`CCOC(=O)c1sc(=S)n(-c2ccccc2)c1SC` gave BoNT-A LC inh2 -6, Autofluor counter 21506*, BoNT-F LC inh -10, Anthrax LF inh2 -1 and PriA SSB inh -8.
For COc1ccc(S(=O)(=O)NCCOc2ccccc2)cc1C the results were BoNT-A LC inh2 0, Autofluor counter 3363, BoNT-F LC inh 6, Anthrax LF inh2 -9 and PriA SSB inh 2.
Screening COC(CNC(=O)c1ccc(CS(=O)(=O)c2ccc(C)cc2)o1)OC returned BoNT-A LC inh2 -4, Autofluor counter 3621, BoNT-F LC inh -8, Anthrax LF inh2 -5 and PriA SSB inh -6.
For CCCN1CCN(C(=O)c2ccc(Sc3ccc(C)cc3)c(NC(C)=O)c2)CC1 the results were BoNT-A LC inh2 -4, Autofluor counter 24723*, BoNT-F LC inh -6, Anthrax LF inh2 0 and PriA SSB inh -3.
Screening O=C(NCC1(c2cccs2)CCCC1)c1cc2ccccc2oc1=O returned PriA SSB inh -16.
For CCOc1ccc(C(=O)N2CCCC2)cc1OC the results were BoNT-A LC inh2 -2, Autofluor counter 21510*, BoNT-F LC inh -2, Anthrax LF inh2 -3 and PriA SSB inh -4.
For Cc1ccc(-n2nc3c(N4CCC(C(=O)NCc5ccccc5C)CC4)nnc(C)c3c2C)cc1 the results were BoNT-A LC inh2 -4, Autofluor counter 16178*, BoNT-F LC inh 10, Anthrax LF inh2 1 and PriA SSB inh 2.
Screening CCC(C)(C)n1nnnc1C(c1cc2ccc(OC)cc2[nH]c1=O)N1CCN(C2CCCCC2)CC1 (configuration not stated) returned BoNT-A LC inh2 inconclusive, Autofluor counter 21897*, BoNT-F LC inh -5, Anthrax LF inh2 3 and PriA SSB inh 3.
CC1(C)CC(=O)c2c(nn(-c3ccccc3)c2-c2ccncc2)C1 was read as BoNT-A LC inh2 inconclusive, Autofluor counter 22472*, BoNT-F LC inh -3, Anthrax LF inh2 1 and PriA SSB inh -25.
`NC(=O)C1CCN(C(=O)C2c3ccccc3C(=O)N3CCc4ccccc4C23)CC1` (configuration not stated) gave BoNT-A LC inh2 0, Autofluor counter 11386, BoNT-F LC inh -3, Anthrax LF inh2 -1 and PriA SSB inh 2.
For Cc1nn(C2CCS(=O)(=O)C2)c2nc(-c3ccco3)cc(C(=O)Nc3ccc4c(c3)OCO4)c12 (configuration not stated) the results were PriA SSB inh 19.
`CN1C(=O)/C(=C2\SC(=N)NC2=O)c2ccccc21` gave PriA SSB inh -5.

High-throughput results from PubChem BioAssay.
